Common to all, as to conditions: concentration: 10 µM; 24 h
The test system of test [1] is HCC1569. The test can be described thus: cell number relative to DMSO (% of DMSO); higher = more cells (less growth inhibition / toxicity). The gist of the method: (§1)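 H1.0 nuclear intensity or cell number is expressed as percent of the plate control, with the median of replicates taken. HCC1569 and TDF cells were treated with compounds at 10 µM for 24 h at 37 °C, in triplicate, then fixed and immunostained for H1.0 with DAPI as a nuclear stain. HCC1569 values were smoothed to correct for positional effects.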

Test [2] concerns TDF. The description is as above. The gist of the method: as §1
For test [3], the system named is TDF. The test can be described thus: H1.0 immunofluorescence intensity relative to DMSO (% of DMSO); higher = stronger H1.0 induction, active = 120 or more. The gist of the method:
as §1

Test [4] deals with HCC1569. The test can be described thus: H1.0 immunofluorescence intensity relative to DMSO (% of DMSO); higher = stronger H1.0 induction, active = 140 or more. The gist of the method:
as §1

Molecules are shown by their SMILES. ± gives the standard deviation of the averaged measurements.
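Wherever H1.0 immunofluorescence intensity relative to DMSO is given: TDF is a line of transformed human dermal fibroblasts of mesenchymal origin.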
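Wherever cell number relative to DMSO is given: TDF denotes transformed human dermal fibroblasts of mesenchymal origin.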

As for `Cl.O=C(CCCN1CCC(O)(c2cccc(C(F)(F)F)c2)CC1)c1ccc(F)cc1` [Trifluperidol hydrochloride], the figures for the cell number with HCC1569 [1] and in the test on TDF [2] were 101 and 111, respectively. For the same compound, the H1.0 immunofluorescence intensity in the test on TDF [3] is 98.4 (inactive); with HCC1569 [4], 105 (inactive).

Take `OC1(c2ccc(Cl)cc2)CCN(Cc2c[nH]c3ccccc23)CC1`: the cell number came out at 94.6 in the test on HCC1569 [1] and 93 in the test on TDF [2]. For the same compound, the H1.0 immunofluorescence intensity with TDF [3] is 106 (inactive); in the test on HCC1569 [4], 103 (inactive).

On to `CC(C)(C)C(=O)Oc1ccc(S(=O)(=O)Nc2ccccc2C(=O)NCC(=O)[O-])cc1.O.[Na+]`, for which the cell number amounted to 101 with HCC1569 [1] and 98.8 in the test with TDF [2]. The values for the H1.0 immunofluorescence intensity in the test on TDF [3] and in the test with HCC1569 [4] were 87.6 (inactive) and 108 (inactive), respectively.

Regarding `OCc1c[nH]c2ccccc12` [Indole-3-carbinol], the cell number in the test on HCC1569 [1] is 97.5; in the test with TDF [2], 109. For the same compound, the H1.0 immunofluorescence intensity is 102 (inactive) in the test with TDF [3] and 110 (inactive) in the test on HCC1569 [4].

On to `Cc1cc(=O)oc2cc(O)ccc12` [4-Methylumbelliferone], for which the cell number in the test with HCC1569 [1] and in the test on TDF [2] was 103 in each case. The H1.0 immunofluorescence intensity in the test on TDF [3] was 102 (inactive); with HCC1569 [4] it was 94.5 (inactive).

`CON=C(C(=O)NC1C(=O)N2C(C(=O)[O-])=C(C[N+]3(C)CCCC3)CSC12)c1csc(N)n1` (stereo not given) [Cefepime]: the cell number with HCC1569 [1] turned out to be 99.6; in the test with TDF [2], 97. Further, the H1.0 immunofluorescence intensity was 91.1 (inactive) with TDF [3] and 110 (inactive) in the test with HCC1569 [4].

`CCOC(=O)OC(C)OC1=C(C(=O)Nc2ccccn2)N(C)S(=O)(=O)c2ccccc21` (stereo not given) [Ampiroxicam]: the values for the cell number in the test with HCC1569 [1] and in the test with TDF [2] were 105 and 94.9, respectively. Besides, the H1.0 immunofluorescence intensity is 99.6 (inactive) in the test with TDF [3] and 116 (inactive) in the test on HCC1569 [4].

Turning to `Cc1cnc(C(=O)NCCc2ccc(S(=O)(=O)NC(=O)NC3CCCCC3)cc2)cn1` [Glipizide], the figures for the cell number in the test with HCC1569 [1] and in the test on TDF [2] were 106 ± 3.7 and 107 ± 6.9, respectively. Besides, the H1.0 immunofluorescence intensity in the test with TDF [3] is 96.6 (inactive); in the test on HCC1569 [4], 103 (inactive).

As to `Cl.N=c1ccn2c(n1)OC1C(O)C(CO)OC12` (stereo not given) [Ancitabine hydrochloride], the values for the cell number with HCC1569 [1] and in the test with TDF [2] were 73.5 and 50.3, respectively. The H1.0 immunofluorescence intensity in the test on TDF [3] is 109 (inactive); in the test on HCC1569 [4], 92 (inactive).

In the case of `CC1(NCC(O)COc2cccc3[nH]ccc23)CCC(C(C)(C)NC(=O)CBr)CC1` (stereo not given) [Pindobind-5HT1A], the cell number with HCC1569 [1] amounted to 61.4; with TDF [2] it was 10.4. Besides, the H1.0 immunofluorescence intensity in the test on TDF [3] was 135 (active); in the test with HCC1569 [4], 178 (active).

Source of the values: the supplement of paper PMC7156485.
